# Data taken from ChEMBL document CHEMBL3988442, “University of Dundee, Small-Polar-MMV Screening Library” (2021).
# Hit rate of the full screen: of about 66,000 compounds, about 960 (1.5%) showed an effect of 50% or more. Only a selection was taken, and strong results are over-represented in it overall.
# Tested on: Trypanosoma brucei
# Test: Trypanosoma brucei 72 hour study
# Format: functional, organism-based
# Set-up: scale not given: in the data most compounds retested in dose-response had high values
structure (smiles),measurement,setting,value
CN(Cc1ccc2c(c1)OCCO2)Cc1nc2c(cnn2C)c(=O)[nH]1,Percent Effect,"30.3 µM, […]",4.999%
CS(=O)(=O)N1CCO[C@@H]2CCN(Cc3ccncc3)CC[C@H]21.O=C(O)C(F)(F)F.O=C(O)C(F)(F)F,Percent Effect,"30.3 µM, […]",-50.12%
COc1ccc(Cl)cc1S(=O)(=O)N1C[C@@H]2CC[C@H](C1)N(C)C2=O,Percent Effect,"30 µM, 30.03 µM",12.03%
O=C(O)C(F)(F)F.O=c1ccc2c(n1CC1CCOCC1)CCN(Cc1ccoc1)CC2,Percent Effect,"30 µM, 30.03 µM",-13.76%
COCCNC(=O)[C@H]1CN(Cc2cccs2)C[C@H]2OCC[C@@H]12.O=C(O)C(F)(F)F,Percent Effect,"30 µM, 30.03 µM",-47.27%
Cc1ccc(CN2C[C@@H]3CCCO[C@@H]3[C@H](N(C)Cc3ccco3)C2)s1.O=C(O)C(F)(F)F.O=C(O)C(F)(F)F,Percent Effect,"30 µM, 30.03 µM",26.16%
COCCN1CCOCC12CCN(c1cnccn1)CC2.O=C(O)C(F)(F)F,Percent Effect,"30.3 µM, […]",-82.27%
Cn1c(C2CC2)nc2c1CCN(CCOc1ccccc1C#N)C2,Percent Effect,"30.3 µM, […]",73.03%
same,Percent Effect,"10 mM, 10 mM as filed; unlikely as a test dose",81.28%
Cn1c(C2CC2)nc2c1CCN(CCOc1cccc(F)c1)C2,Percent Effect,"30.3 µM, […]",33.25%
same,Percent Effect,"10 mM, 10 mM as filed; unlikely as a test dose",-49.38%
Cn1c(C2CC2)nc2c1CCN(CCOc1ccc(C#N)cc1)C2,Percent Effect,"30 µM, 30.03 µM",41.84%
Cc1cc(CN2CCN(C(=O)NC(C)Cn3ccnc3)CC2)on1 (stereo unspecified),Percent Effect,"30.3 µM, […]",-36.86%
O=C(N1CCCO1)[C@@]12CCO[C@@H]1CCN(C1CCCCC1)C2.O=C(O)C(F)(F)F,Percent Effect,"30 µM, 30.03 µM",51.2%
O=C(N1CCOCC1)[C@@]12CCO[C@@H]1CCN(C1CCCCC1)C2.O=C(O)C(F)(F)F,Percent Effect,"30 µM, 30.03 µM",-10.39%
O=C(N1CCOCC1)[C@@]12CCO[C@@H]1CCN(C1CCC1)C2.O=C(O)C(F)(F)F,Percent Effect,"30 µM, 30.03 µM",-13.96%
Cc1nnn2c1COC(CNCc1nccs1)C2.O=C(O)C(F)(F)F (stereo unspecified),Percent Effect,"30 µM, 30.03 µM",2.897%
Cc1cnn(CCNCC(O)COc2cc(Cl)ccc2Cl)c1 (stereo unspecified),Percent Effect,10 µM,13.76%
CC(C)NC(=O)C1(Cc2ccccc2-c2cccs2)CCNC1 (stereo unspecified),Percent Effect,"30.3 µM, […]",100.3%
Cl.O=C(O)C1(Cc2cccc(-c3cccs3)c2)CCCNC1 (stereo unspecified),Percent Effect,"30.3 µM, […]",-23.63%
CC(C)CNC(=O)C1(Cc2ccccc2-c2ccccc2)CCNC1 (stereo unspecified),Percent Effect,"30.3 µM, […]",-113.5%
Cl.O=C(N1CCCC1)C1(Cc2ccc(-c3cccs3)cc2)CCNC1 (stereo unspecified),Percent Effect,"30.3 µM, […]",100.9%
Cl.O=C(O)C1(Cc2ccc(-c3cccs3)cc2)CCNC1 (stereo unspecified),Percent Effect,"30.3 µM, […]",15.36%
O=C(NC1CC1)C1(Cc2ccccc2-c2ccncc2)CCOCC1,Percent Effect,"30.3 µM, […]",-2.257%
CC(C)CNC(=O)C1(Cc2ccccc2-c2cccs2)CCNC1 (stereo unspecified),Percent Effect,"30.3 µM, […]",100.9%
CC(C)NC(=O)C1(Cc2ccccc2-c2ccccc2)CCCNC1 (stereo unspecified),Percent Effect,"30.3 µM, […]",-11.23%
Cc1ccc(-c2ccccc2CC2(C(=O)NC(C)C)CCCNC2)cc1 (stereo unspecified),Percent Effect,"30.3 µM, […]",73.8%
CC(C)NC(=O)C1(Cc2ccccc2-c2cncnc2)CCCNC1 (stereo unspecified),Percent Effect,"30.3 µM, […]",-17.52%
O=C(NCCO)C1(Cc2ccccc2-c2ccncc2)CCOCC1,Percent Effect,"30.3 µM, […]",-12.36%
NC(=O)C1(Cc2ccccc2-c2cncnc2)CCCNC1 (stereo unspecified),Percent Effect,"30.3 µM, […]",-3.769%
COc1ccccc1CN(C)C(=O)CN1CC(n2nc(C)cc2C)C1,Percent Effect,"30 µM, 30.03 µM",35.21%
CCC(NC(=O)C1CCN(S(C)(=O)=O)CC1)c1ccc(OC)cc1 (stereo unspecified),Percent Effect,"30 µM, 30.03 µM",-21.57%
Cl.O=C(NCc1ccccc1F)C1=NOC2(CCNC2)C1 (stereo unspecified),Percent Effect,"30 µM, 30.03 µM",32.02%
O=C(O)C(F)(F)F.O=C(O)C(F)(F)F.c1cncc(OCC2CN(Cc3nccs3)Cc3nccn3C2)c1 (stereo unspecified),Percent Effect,"30.3 µM, […]",-9.916%
Cn1c(CN2CCN(CC3CCCO3)CC2)nc2ccccc21 (stereo unspecified),Percent Effect,"30.3 µM, […]",-39.6%
CCC1CN(C)c2ccccc2CN1CCn1cncn1 (stereo unspecified),Percent Effect,"30 µM, 30.03 µM",56.46%
O=C(CN1CC(c2nc(C3CC3)no2)C1)N1CCOCC1.O=C(O)C(=O)O,Percent Effect,"30 µM, 30.03 µM",47.84%
CN1CCN(Cc2cnc3n2CCN(CCc2ccccc2)C3)CC1.O=C(O)C(F)(F)F.O=C(O)C(F)(F)F.O=C(O)C(F)(F)F,Percent Effect,"30.3 µM, […]",-12.43%
CCc1nc(C)cc(N2CCCC(C(=O)c3ccc(OC)cc3C)C2)n1 (stereo unspecified),Percent Effect,"30.3 µM, […]",68.93%
Cc1cccc(CNCC2COC3(CCCCC3)O2)c1C (stereo unspecified),Percent Effect,"30 µM, 30.03 µM",-30.8%
Cc1occc1C(=O)N1C[C@@H](OCc2cccnc2)[C@H]2OCCC[C@@H]21.O=C(O)C(F)(F)F,Percent Effect,"30 µM, 30.03 µM",-8.947%
CS(=O)(=O)NCC1CCCN(C(=O)c2cc3ccccc3o2)C1 (stereo unspecified),Percent Effect,"30.3 µM, […]",1.962%
CCN(CC)CCn1c(=O)oc2ccccc21.Cl,Percent Effect,"30 µM, 30.03 µM",-24.39%
COc1ccc2c(c1)nc1n2[C@@H](CNC(=O)c2ccccn2)COC1,Percent Effect,"30 µM, 30.03 µM",-12.62%
Cc1cc(C)cc(OCC(O)CN2CCN(c3nccs3)CC2)c1 (stereo unspecified),Percent Effect,"30 µM, 30.03 µM",-27.85%
O=C(Cn1ccc2ccccc21)Nc1cc(N2CCOCC2)ncn1,Percent Effect,"30.3 µM, […]",-10.05%
O=C(CCCn1ccnc1)NC1CCCN(c2ccccc2Cl)C1 (stereo unspecified),Percent Effect,"30 µM, 30.03 µM",-36.7%
CCc1cc(N2C[C@H](C3CC3)[C@@H](N)C2)nc(N2CCCC2)n1,Percent Effect,"30 µM, 30.03 µM",72.1%
O=C(O)C(F)(F)F.O=C(c1ccc[nH]1)N1CCn2cc(CN3CCCC3)nc2C1,Percent Effect,"30 µM, 30.03 µM",-5.056%
O=C(Nc1cnccn1)[C@@H]1CCO[C@@H]2CCN(Cc3ccsc3)C[C@@H]21.O=C(O)C(F)(F)F,Percent Effect,"30.3 µM, […]",-603.1%
Cc1nn(C)c2ncnc(N3CCCC(C)(O)C3)c12 (stereo unspecified),Percent Effect,"30 µM, 30.03 µM",2.016%
Cc1cnn(CCNCc2nc(Cc3ccccc3)no2)c1,Percent Effect,"30 µM, 30.03 µM",-8.184%
NC(=O)NCC1CCCCN1C(=O)c1cc(F)cc(F)c1 (stereo unspecified),Percent Effect,"30.3 µM, […]",-17.02%
COc1cc2c(c(OC)c1OC)CCN(CCN1CCCCC1)CC2,Percent Effect,"30 µM, 30.03 µM",-20.4%
O=C(O)C(F)(F)F.O=C(c1cscn1)N1CCc2c(COCC3CC3)cncc2C1,Percent Effect,"30.3 µM, […]",-26.29%
Cc1ccc(S(=O)(=O)Nc2ccc(=O)n(C)c2)c(Br)c1,Percent Effect,"30.3 µM, […]",-36.73%
Nc1ncc2c(n1)CN(C1CCCC1)C2=O,Percent Effect,"30 µM, 30.03 µM",49.38%
Br.Cc1ccc(N(CC(=O)c2ccc(Br)cc2)C2=NCCCCC2)cc1,Percent Effect,"30 µM, 30.03 µM",102.1%
CCNc1nc(-c2cccnc2)c(-c2ccnc(NCCO)n2)s1,Percent Effect,"30.3 µM, […]",9.967%
CC(C)c1cc(=O)[nH]c(C(C)(C)N)n1.Cl,Percent Effect,"30 µM, 30.03 µM",-29.56%
O=C(NCCC1COc2ccccc2O1)c1ccc(-c2cc[nH]n2)nc1 (stereo unspecified),Percent Effect,"30 µM, 30.03 µM",51.23%
